# Among all 69,000 compounds or so, about 950 (1.4%) showed an effect of 50% or more. The sample as a whole holds a higher share of strong results than the screen did.
# Tested on: Mycobacterium tuberculosis
# Experiment: Cornell M. t heat shock assay; further: in the data most compounds retested in dose-response had high values
# Format: functional, organism-based
# Set-up: dose or concentration left out as unconfirmed
row,Compound,Percent Effect
1,Cc1csc(CN(C)c2cc(C)nc3c(C)c(C)nn23)n1,96.63%
2,CS(=O)(=O)N[C@@H]1CN(C(=O)c2cccnc2)[C@@H]2CCCO[C@@H]21.O=C(O)C(F)(F)F,-22.75%
3,Cc1sc2nc(CCN)nc(N3CCN(S(C)(=O)=O)CC3)c2c1C,12.46%
4,CN1C(=O)[C@H](OC(N)=O)[C@@H](C(=O)Nc2ccccc2)C12CCNCC2,31.45%
5,Cc1ccc(S(=O)(=O)N2CCN(CCCn3ccnc3)CC2)cc1,15.57%
6,O=C(Nc1cccnc1)[C@@H]1COC[C@H]2CN(C3CCCC3)C[C@H]21.O=C(O)C(F)(F)F.O=C(O)C(F)(F)F,-37.6%
7,Cc1cccc(-c2nnn3c2COC(CNCc2nccs2)C3)c1.O=C(O)C(F)(F)F (stereo not drawn),-29.09%
8,CC(C)n1c(=O)nc2n1C(=O)N(c1ccc(Cl)cc1)C2,4.407%
9,CNC(=O)NC(=O)CCN1CCN(c2nccs2)CC1,23.87%
10,CCc1c(C)sc2ncnc(N3CC[C@@H](N4CCC(O)CC4)[C@H](O)C3)c12,10.29%
11,Cc1ccc(CNC(c2ccccc2)c2nccn2C)cc1C (stereo not drawn),103.6%
12,CCOCC(O)CN1CCN(C(=O)Cc2ccc(C)cc2)CC1 (stereo not drawn),-41.68%
13,O=C(NCC1CC1)C1CN(Cc2ccncc2)Cc2ccnn2C1.O=C(O)C(F)(F)F.O=C(O)C(F)(F)F.O=C(O)C(F)(F)F (stereo not drawn),-17.14%
14,CCC(=O)N1C[C@@H]2CCN(c3cnccn3)C[C@@H]2C1.O=C(O)C(F)(F)F,-28.75%
15,O=C(O)C(F)(F)F.O=C(O)C(F)(F)F.O=C(c1cccnc1)N1Cc2nccn2CC(COc2cccnc2)C1 (stereo not drawn),-22.14%
16,Cn1cc(CN2CCCC23CCN(C(=O)c2ccccc2)CC3)cn1.O=C(O)C(F)(F)F,-27.87%
17,COC(=O)C(NC(=O)c1ccc(NC2CC2)nc1)c1ccccc1 (stereo not drawn),51.61%
18,COc1ccc(-c2cc3nn(CC(=O)NC(C)C)c(=O)n3c(C)n2)cc1,21.42%
19,Cc1ccccc1CNC(=O)Cc1c(C)nc2cc(=O)[nH]n2c1C,17.46%
20,Fc1ccc(CNCCn2cccn2)cc1F,-1.295%

row,Compound,Percent Effect
1,Fc1ccc(CNCC2OCCc3cn(CC4CC4)nc32)cc1.O=C(O)C(F)(F)F.O=C(O)C(F)(F)F (stereo not drawn),12.69%
2,Cl.Cl.O=C(NCc1cncc2c1CCN(C1CCOCC1)C2)c1ccno1,18.25%
3,Cc1nc(C(Cc2ccsc2)NC(=O)CN2CCOCC2)sc1C (stereo not drawn),-3.287%
4,CCCN(CC(=O)N1CCNCC1)C(=O)c1cccc(Cl)c1.O=C(O)C(F)(F)F,0.5334%
5,CC(Cn1cccn1)NCc1nc(-c2cccs2)no1 (stereo not drawn),22.29%
6,COCCNC(=O)[C@H]1CO[C@H]2CCN(Cc3cccs3)C[C@H]2C1,78.89%
7,O=C(O)C(F)(F)F.O=C(O)C(F)(F)F.O=C(O)c1c(-c2cccnc2)ncc2c1CCN(Cc1cccnc1)C2,-14.58%
8,OCC1CCCN1c1cc(N2CCC(OC3CCCC3)CC2)ncn1 (stereo not drawn),105.5%
9,Cc1nn(C)c(C)c1S(=O)(=O)N1CC[C@H]2O[C@@H](C)C[C@H]2C1.O=C(O)C(F)(F)F,4.759%
10,Cc1noc(CS(=O)(=O)CC(=O)NC(C)c2ccccc2)n1 (stereo not drawn),70.08%
11,Cc1cnnn1Cc1ncn2c1CN(Cc1cccs1)CCC2.O=C(O)C(F)(F)F,1.772%
12,CNc1ncc2c(n1)CN(Cc1ccc(Cl)cc1)C2=O,-7.307%
13,Cc1cn2c(n1)C(CNCC1=Cc3cc(Cl)ccc3OC1)CCC2 (stereo not drawn),99%
14,COC(=O)C1CCN(C(=O)c2nnc3ccc(Cl)cc3n2)CC1,26.61%
15,COCC1N(C(=O)c2ccco2)[C@H]2CC[C@]1(O)CC2 (stereo partly drawn),16.02%
16,CCN(Cc1nc(COC)no1)C(=O)CCn1c(C)cc2ccccc21,35.71%
17,Cc1oncc1C(=O)N1CCc2ncnc(-c3cnn(C)c3)c2CC1.O=C(O)C(F)(F)F,-24.59%
18,CCS(=O)(=O)N1CCC2(CCCN(Cc3cc(OC)ccc3F)C2)C1 (stereo not drawn),24.11%
19,O=C(CN1CC(c2nc(-c3ccco3)no2)C1)NCCc1ccccc1.O=C(O)C(=O)O,-7.325%
20,CC(C)Nc1ccnc(N2Cc3cnc(C(C)(C)C)nc3C2)n1,52.72%

row,Compound,Percent Effect
1,Cl.Cl.O=C(NCc1cncc2c1CCN(CC1CCOC1)C2)c1ccco1 (stereo not drawn),5.54%
2,CCOc1ncccc1NC(=O)c1cccs1,-26.07%
3,Cc1ccc(CN2CC[C@H](c3nnc(COc4ccc(F)cc4)o3)C2)o1,102.2%
4,Cc1ccc(C(=O)N2CC3(CCNCC3)c3cc(Cl)ccc32)cn1.O=C(O)C(F)(F)F.O=C(O)C(F)(F)F,1.032%
5,N#Cc1ccc(NCCNc2ccc(C(F)(F)F)cn2)nc1,51.52%
6,Cn1ccc(CN2CCCC23CCN(Cc2nccn2C)CC3)n1.O=C(O)C(F)(F)F.O=C(O)C(F)(F)F,9.444%
7,Cc1cnc(C(=O)N2Cc3ncn(C)c3C(COCC(C)C)C2)cn1.O=C(O)C(F)(F)F (stereo not drawn),6.608%
8,Cc1c[nH]c(C(=O)N2C[C@H]3CC[C@@H]2CN(Cc2cscn2)C3)n1,2.551%
9,CCOCC1CN(c2ccc(C)nn2)Cc2cnn(CC)c21.O=C(O)C(F)(F)F.O=C(O)C(F)(F)F (stereo not drawn),34.67%
10,CSc1ncccc1C(=O)Nc1ccc(Cn2ccccc2=O)cc1,5.912%
11,COCCN1CCN(CCCS(C)(=O)=O)CC1C (stereo not drawn),-16.37%
12,CCCC(=O)NCCc1cc(NC)nc(-c2ccccn2)n1,12.39%
13,Cc1ccc(CN2CCC3(C2)C(=O)N(CC2CC2)c2ccccc23)s1.O=C(O)C(F)(F)F (stereo not drawn),22.05%
14,Cc1cc(NC(=O)c2ccc(C)c(F)c2)[nH]n1,1.383%
15,CN(C)CCN1CCO[C@@H]2CN(C(=O)Cc3ccsc3)CC[C@@H]2C1,50.48%
16,CC(=O)N1CCC2(CC1)COCCN2Cc1ccc(F)cc1.O=C(O)C(F)(F)F,-4.953%
17,O=C(NCc1ccccn1)[C@@H]1COC[C@H]2CN(C3CCC3)C[C@H]21.O=C(O)C(F)(F)F.O=C(O)C(F)(F)F,3.202%
18,Cc1cnn(C2CN(Cc3noc(C)n3)C2)c1,1.101%

# Reference: ChEMBL document CHEMBL3988442, “University of Dundee, Small-Polar-MMV Screening Library” (2021)
